# Activity calls are given as the source filed them. The calls were made as follows: active = hit-call score of the fitted dose curve at least 0.9, where 1 is the maximum; inactive = score below 0.9.
# Test: APR_HepG2_MitoMembPot_72hr: Apredica 72-hour HepG2 Assay for Mitochondrial Membrane Potential (AID 2282917)
# Conditions: imaging, actives raise or lower the signal
# In short: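 HepG2 cells exposed 72 h to compounds at 0.39–200 uM (0.5% v/v DMSO, duplicates); MitoTracker Red CMXRos 250 nM loaded 30 min before 3.7% formaldehyde fixation, imaged by HCS fluorescence. Bidirectional fit versus DMSO.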
row,SMILES,outcome
1,Oc1cc(Cl)c(Cl)cc1Cl,inactive
2,CC(C)O.CC(C)O.OCCN(CCO)CCO.OCCN(CCO)CCO.[Ti],inactive
3,N#Cc1cccnc1,inactive
4,CN(C)C(=S)S,inactive
5,O=C(N[C@H]1CN2CCC1CC2)c1ccc2c(c1)OCCO2,inactive
6,O=C(O)C1(c2ccc3c(c2)OC[C@H](Cc2ccc(-c4ccccc4)cc2)[C@H]3O)CCCC1,inactive
7,OCCN(CCO)CCO,inactive
8,Oc1c(Cl)cc(Cl)cc1Cl,inactive
9,Cc1cc(C)cc(C)c1,inactive
10,Clc1cccc(Cl)c1,inactive
11,CC(C)(C)c1ccccc1O,inactive
12,CCCCCCCCCCCCc1cccc(S(=O)(=O)O)c1,inactive
13,Clc1cccc(Cl)c1Cl,inactive

# Test: APR_HepG2_MitoticArrest_72hr: Apredica 72-hour HepG2 Assay for Mitotic Arrest (AID 2282918)
# Conditions: high-content imaging, actives raise or lower the signal
# In short: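 HepG2, 72 hr exposure, 0.39–200 uM in duplicate, 0.5% v/v DMSO final. Formaldehyde-fixed, Triton-permeabilized, anti-phospho-histone H3/FITC plus Hoechst. ArrayScan imaging at 20x; curves fit bidirectionally against DMSO baseline.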
SMILES,AC50,outcome
Oc1cc(Cl)c(Cl)cc1Cl,29.5 µM (active),
CC(C)O.CC(C)O.OCCN(CCO)CCO.OCCN(CCO)CCO.[Ti],,inactive
N#Cc1cccnc1,,inactive
CN(C)C(=S)S,0.125 µM (active),
O=C(N[C@H]1CN2CCC1CC2)c1ccc2c(c1)OCCO2,,inactive
O=C(O)C1(c2ccc3c(c2)OC[C@H](Cc2ccc(-c4ccccc4)cc2)[C@H]3O)CCCC1,105 µM (active),
OCCN(CCO)CCO,,inactive
Oc1c(Cl)cc(Cl)cc1Cl,50 µM (active),
Cc1cc(C)cc(C)c1,,inactive
Clc1cccc(Cl)c1,,inactive
CC(C)(C)c1ccccc1O,,inactive
CCCCCCCCCCCCc1cccc(S(=O)(=O)O)c1,,inactive
Clc1cccc(Cl)c1Cl,,inactive

# Test: APR_HepG2_MicrotubuleCSK_72hr: Apredica 72-hour HepG2 Assay for Microtubule CSK Stabilty (AID 2282919)
# Conditions: HepG2 microtubule cytoskeleton, high-content imaging, actives raise or lower the signal
# In short: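 Ten-point dosing (0.39–200 uM, 0.5% DMSO) of HepG2 for 72 hr, with taxol as the cytoskeletal positive control. The cells were formaldehyde-fixed and then stained with alpha-tubulin/Cy5 and Hoechst. Imaging at 20x used a −2 um Z offset for tubulin.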
SMILES,outcome,AC50
Oc1cc(Cl)c(Cl)cc1Cl,inactive,
CC(C)O.CC(C)O.OCCN(CCO)CCO.OCCN(CCO)CCO.[Ti],inactive,
N#Cc1cccnc1,inactive,
CN(C)C(=S)S,,1.78 µM (active)
O=C(N[C@H]1CN2CCC1CC2)c1ccc2c(c1)OCCO2,inactive,
O=C(O)C1(c2ccc3c(c2)OC[C@H](Cc2ccc(-c4ccccc4)cc2)[C@H]3O)CCCC1,inactive,
OCCN(CCO)CCO,inactive,
Cc1cc(C)cc(C)c1,inactive,
Clc1cccc(Cl)c1,inactive,
CC(C)(C)c1ccccc1O,inactive,
CCCCCCCCCCCCc1cccc(S(=O)(=O)O)c1,inactive,
Clc1cccc(Cl)c1Cl,inactive,

# Test: APR_HepG2_P-H2AX_24hr: Apredica 24-hour HepG2 Assay for H2AX Phosphorylation (AID 2282920)
# Conditions: high-content imaging, actives raise or lower the signal
# In short: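 HCS fluorescence imaging of phospho-H2A.x immunostain (with Hoechst 33342 nuclear counterstain) in HepG2 after 24 hr compound exposure; 10 concentrations, 0.39–200 uM, duplicate wells, 0.5% v/v DMSO. Gain or loss of signal fitted relative to DMSO baseline.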
SMILES,AC50,outcome
Oc1cc(Cl)c(Cl)cc1Cl,38.9 µM (active),
CC(C)O.CC(C)O.OCCN(CCO)CCO.OCCN(CCO)CCO.[Ti],,inactive
N#Cc1cccnc1,,inactive
CN(C)C(=S)S,12 µM (active),
O=C(N[C@H]1CN2CCC1CC2)c1ccc2c(c1)OCCO2,,inactive
O=C(O)C1(c2ccc3c(c2)OC[C@H](Cc2ccc(-c4ccccc4)cc2)[C@H]3O)CCCC1,108 µM (active),
OCCN(CCO)CCO,,inactive
Oc1c(Cl)cc(Cl)cc1Cl,,inactive
Cc1cc(C)cc(C)c1,,inactive
Clc1cccc(Cl)c1,,inactive
CC(C)(C)c1ccccc1O,,inactive
CCCCCCCCCCCCc1cccc(S(=O)(=O)O)c1,,inactive
COc1ccccc1N,,inactive
Clc1cccc(Cl)c1Cl,,inactive

# Test: APR_HepG2_StressKinase_72hr: Apredica 72-hour HepG2 Assay for Stress Kinase (AID 2282921)
# Conditions: HepG2 stress kinase (phospho-c-Jun) imaging, actives raise or lower the signal
# In short: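 Stress kinase signal is phospho-c-Jun immunofluorescence (1:500 primary, Cy3 secondary) in fixed, permeabilized human HepG2 cells imaged at 20x. Exposure lasted 72 hr over ten concentrations from 0.39 to 200 uM, 0.5% DMSO, in duplicate. Bidirectional fit versus DMSO.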
SMILES,AC50,outcome
Oc1cc(Cl)c(Cl)cc1Cl,51.8 µM (active),
CC(C)O.CC(C)O.OCCN(CCO)CCO.OCCN(CCO)CCO.[Ti],,inactive
N#Cc1cccnc1,,inactive
CN(C)C(=S)S,1.16 µM (active),
O=C(N[C@H]1CN2CCC1CC2)c1ccc2c(c1)OCCO2,,inactive
O=C(O)C1(c2ccc3c(c2)OC[C@H](Cc2ccc(-c4ccccc4)cc2)[C@H]3O)CCCC1,116 µM (active),
OCCN(CCO)CCO,,inactive
Oc1c(Cl)cc(Cl)cc1Cl,,inactive
Cc1cc(C)cc(C)c1,,inactive
Clc1cccc(Cl)c1,,inactive
CC(C)(C)c1ccccc1O,,inactive
CCCCCCCCCCCCc1cccc(S(=O)(=O)O)c1,,inactive
COc1ccccc1N,,inactive
Clc1cccc(Cl)c1Cl,,inactive

# Test: APR_HepG2_StressKinase_24hr: Apredica 24-hour HepG2 Assay for Stress Kinase (AID 2282922)
# Conditions: HepG2 stress kinase (phospho-c-Jun) imaging, actives raise or lower the signal
# In short: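 After 24 hr compound treatment (up to 200 uM, final DMSO 0.5% v/v), HepG2 cells are fixed and multiplex-labeled; phospho-c-Jun intensity is captured by high-content fluorescence imaging and analyzed relative to DMSO.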
SMILES,outcome,AC50
Oc1cc(Cl)c(Cl)cc1Cl,inactive,
CC(C)O.CC(C)O.OCCN(CCO)CCO.OCCN(CCO)CCO.[Ti],inactive,
N#Cc1cccnc1,inactive,
CN(C)C(=S)S,inactive,
O=C(N[C@H]1CN2CCC1CC2)c1ccc2c(c1)OCCO2,inactive,
O=C(O)C1(c2ccc3c(c2)OC[C@H](Cc2ccc(-c4ccccc4)cc2)[C@H]3O)CCCC1,,111 µM (active)
OCCN(CCO)CCO,inactive,
Oc1c(Cl)cc(Cl)cc1Cl,inactive,
Cc1cc(C)cc(C)c1,inactive,
Clc1cccc(Cl)c1,inactive,
CC(C)(C)c1ccccc1O,inactive,
CCCCCCCCCCCCc1cccc(S(=O)(=O)O)c1,inactive,
COc1ccccc1N,inactive,
Clc1cccc(Cl)c1Cl,inactive,

# Test: APR_HepG2_MitoMass_72hr: Apredica 72-hour HepG2 Assay for Mitochondrial Mass (AID 2282924);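 also: MitoTracker Red CMXRos stain intensity per cell imaged as mitochondrial mass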
# Conditions: high-content imaging, actives raise or lower the signal
# In short: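 Steps: treat HepG2 72 hr (0.39–200 uM, duplicate wells); load MitoTracker Red CMXRos, 250 nM, 30 min; fix with 3.7% formaldehyde, permeabilise with 0.5% Triton X-100; capture images, nuclei via Hoechst 33342; fit bidirectionally against DMSO.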
SMILES,outcome,AC50
Oc1cc(Cl)c(Cl)cc1Cl,inactive,
CC(C)O.CC(C)O.OCCN(CCO)CCO.OCCN(CCO)CCO.[Ti],inactive,
N#Cc1cccnc1,inactive,
CN(C)C(=S)S,,0.0391 µM (active)
O=C(N[C@H]1CN2CCC1CC2)c1ccc2c(c1)OCCO2,inactive,
O=C(O)C1(c2ccc3c(c2)OC[C@H](Cc2ccc(-c4ccccc4)cc2)[C@H]3O)CCCC1,,112 µM (active)
OCCN(CCO)CCO,inactive,
Oc1c(Cl)cc(Cl)cc1Cl,inactive,
Cc1cc(C)cc(C)c1,inactive,
Clc1cccc(Cl)c1,inactive,
CC(C)(C)c1ccccc1O,inactive,
CCCCCCCCCCCCc1cccc(S(=O)(=O)O)c1,inactive,
Clc1cccc(Cl)c1Cl,inactive,
